{"source": "paper PMC4336329", "about": "(PLoS ONE, 2015)", "note": "In all, about 310,000 compounds went through this assay and about 14,000 (4.5%) showed an effect of 50% or more. The effect is printed as a negative number. The sample holds strong results, similar compounds and a random draw of the others, so the mix is not that of the screen.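 Note: peak tail current of the secondary pulse compared with the same well before compound.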", "data": [{"target": "human ether-à-go-go-related gene (hERG) potassium channel (human, UniProt Q12809)", "sequence (Q12809 whole entry, looked up)": "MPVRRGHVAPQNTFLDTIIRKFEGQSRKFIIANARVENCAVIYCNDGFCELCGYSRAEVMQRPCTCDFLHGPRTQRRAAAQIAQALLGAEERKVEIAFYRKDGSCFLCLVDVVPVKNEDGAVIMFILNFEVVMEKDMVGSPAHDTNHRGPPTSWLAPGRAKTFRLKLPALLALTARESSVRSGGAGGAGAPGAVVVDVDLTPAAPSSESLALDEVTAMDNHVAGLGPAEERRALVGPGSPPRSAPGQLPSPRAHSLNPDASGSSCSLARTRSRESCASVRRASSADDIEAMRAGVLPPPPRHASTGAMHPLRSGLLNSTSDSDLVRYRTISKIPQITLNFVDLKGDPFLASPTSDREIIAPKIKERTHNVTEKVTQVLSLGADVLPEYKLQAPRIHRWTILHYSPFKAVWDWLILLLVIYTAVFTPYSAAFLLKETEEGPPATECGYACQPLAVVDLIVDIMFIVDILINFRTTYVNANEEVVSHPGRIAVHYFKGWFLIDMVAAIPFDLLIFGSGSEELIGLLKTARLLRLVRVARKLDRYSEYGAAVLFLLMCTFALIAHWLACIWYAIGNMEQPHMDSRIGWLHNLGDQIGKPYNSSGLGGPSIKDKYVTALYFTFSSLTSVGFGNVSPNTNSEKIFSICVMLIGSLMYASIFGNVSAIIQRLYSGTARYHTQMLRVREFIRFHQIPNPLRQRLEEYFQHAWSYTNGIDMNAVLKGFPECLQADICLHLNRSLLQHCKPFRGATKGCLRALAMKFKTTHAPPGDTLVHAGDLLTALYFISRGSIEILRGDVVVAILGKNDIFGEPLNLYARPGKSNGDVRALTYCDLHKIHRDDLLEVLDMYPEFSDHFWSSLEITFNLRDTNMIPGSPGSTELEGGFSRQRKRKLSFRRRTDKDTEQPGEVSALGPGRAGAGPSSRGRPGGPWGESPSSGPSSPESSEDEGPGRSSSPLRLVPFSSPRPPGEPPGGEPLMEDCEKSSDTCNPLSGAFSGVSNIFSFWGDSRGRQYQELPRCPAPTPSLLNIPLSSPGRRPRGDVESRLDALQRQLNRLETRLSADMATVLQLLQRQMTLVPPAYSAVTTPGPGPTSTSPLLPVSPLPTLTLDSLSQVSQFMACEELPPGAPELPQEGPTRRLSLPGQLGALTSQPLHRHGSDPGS", "assay": "primary screen, population patch clamp on CHO cells stably expressing hERG; higher = less effect of the substance", "units": {"hERG current change (%, negative = inhibition) at 10uM": "%"}, "values": [{"molecule": "COCCN(Cc1cc2cc(C)ccc2[nH]c1=O)S(=O)(=O)c1ccc(Cl)cc1", "hERG current change (%, negative = inhibition) at 10uM": 16.4}, {"molecule": "O=C(C1CCCN1S(=O)(=O)c1cccc2nsnc12)N1CCN(c2ccc(F)cc2)CC1", "note": "(stereo not drawn)", "hERG current change (%, negative = inhibition) at 10uM": -69.3}, {"molecule": "CC(C)(C)C(=O)Nc1ccccc1N1CCN(C(=O)c2ccc(Cl)cc2)CC1", "hERG current change (%, negative = inhibition) at 10uM": -48.2}, {"molecule": "Cc1ccc(S(=O)(=O)N2CCCCC2)cc1NC(=O)Cn1ccc(C(F)(F)F)n1", "hERG current change (%, negative = inhibition) at 10uM": -8.63}, {"molecule": "O=C(NCCN1C(=O)S/C(=C/c2ccccc2)C1=O)C1CCCN1C(=O)c1cccs1", "note": "(stereo not drawn)", "hERG current change (%, negative = inhibition) at 10uM": -26.9}, {"molecule": "O=C(NCc1ccccc1Cl)C1CCN(S(=O)(=O)N2CCCC2)CC1", "hERG current change (%, negative = inhibition) at 10uM": 12.5}, {"molecule": "CS(=O)(=O)Cc1ccc(C(=O)N2CCCC2c2cccs2)cc1", "note": "(stereo not drawn)", "hERG current change (%, negative = inhibition) at 10uM": 16.9}, {"molecule": "CC(C(=O)Nc1ncn[nH]1)N1C(=O)c2ccccc2C1=O", "note": "(stereo not drawn)", "hERG current change (%, negative = inhibition) at 10uM": 17.4}, {"molecule": "COC(=O)c1ccc(NC(=S)NC2CCc3ccccc32)cc1", "note": "(stereo not drawn)", "hERG current change (%, negative = inhibition) at 10uM": -13.9}, {"molecule": "O=C(CSc1nnc(-c2ccccc2Br)o1)Nc1nncs1", "hERG current change (%, negative = inhibition) at 10uM": -57.9}, {"molecule": "O=C(CSc1nc2ccccc2n1-c1ccccc1)Nc1ncc(Cl)cc1Cl", "hERG current change (%, negative = inhibition) at 10uM": 12.1}, {"molecule": "COc1ccc(N2CCN(C(=O)CSc3nnc4c(C)cc5cc(C)ccc5n34)CC2)cc1", "hERG current change (%, negative = inhibition) at 10uM": -21.2}, {"molecule": "Cn1cccc1Cc1nnc(SCC(=O)Nc2nccs2)n1CCc1ccccc1", "hERG current change (%, negative = inhibition) at 10uM": -9.58}, {"molecule": "Cc1cc(C)c(S(=O)(=O)N2CCCOC2CNC(=O)C(=O)NCc2cccs2)c(C)c1", "note": "(stereo not drawn)", "hERG current change (%, negative = inhibition) at 10uM": -8.31}, {"molecule": "Cc1c(/C=N\\NC(=O)C2COc3ccc(C(C)(C)C)cc3O2)c2ccccc2n1C", "note": "(stereo not drawn)", "hERG current change (%, negative = inhibition) at 10uM": 14}, {"molecule": "C=CCn1c(SC2CCOC2=O)nc2sc(C)c(C)c2c1=O", "note": "(stereo not drawn)", "hERG current change (%, negative = inhibition) at 10uM": -11.2}, {"molecule": "Nc1ccccc1C#Cc1ccc([N+](=O)[O-])cc1", "hERG current change (%, negative = inhibition) at 10uM": 1.66}, {"molecule": "Cc1ccc2nc(C)c3c(c2c1)SCC3", "hERG current change (%, negative = inhibition) at 10uM": -27.4}, {"molecule": "Cc1noc(C)c1C(=O)Nc1cccc(S(=O)(=O)N2CCCCC2)c1", "hERG current change (%, negative = inhibition) at 10uM": -10.6}, {"molecule": "Cc1onc(-c2c(F)cccc2Cl)c1C(=O)Nc1c(C)n(C)n(-c2ccccc2)c1=O", "hERG current change (%, negative = inhibition) at 10uM": 0.00478}, {"molecule": "O=C(CN1C(=O)NC2(CCCc3ccccc32)C1=O)NCc1cccs1", "note": "(stereo not drawn)", "hERG current change (%, negative = inhibition) at 10uM": 6.2}, {"molecule": "CN(C)CCCN(C(=O)/C=C/c1cccs1)c1nc2ccc(F)cc2s1.Cl", "hERG current change (%, negative = inhibition) at 10uM": -41}, {"molecule": "CCOC(=O)C1(CCOc2ccccc2)CCN(Cc2ccncc2)CC1", "hERG current change (%, negative = inhibition) at 10uM": -52}, {"molecule": "COc1ccccc1CC(=O)N1CCCc2ccccc21", "hERG current change (%, negative = inhibition) at 10uM": 0.493}, {"molecule": "CC(C)C(=O)NC(=S)Nc1ccccc1N1CCN(C(=O)c2ccc(Cl)cc2)CC1", "hERG current change (%, negative = inhibition) at 10uM": -3.55}, {"molecule": "Cc1oc(-c2cccc(Cl)c2)nc1CN1CCC(C(=O)NCC2CCCO2)CC1", "note": "(stereo not drawn)", "hERG current change (%, negative = inhibition) at 10uM": -57.1}, {"molecule": "Nc1nc2nonc2nc1N", "hERG current change (%, negative = inhibition) at 10uM": 15.3}]}]}
